# Rows were chosen to be rich in hits. Some 9.5% of all compounds tested hit in one or more screens of this group.
# Tau FP inhib – tau fibrillization inhibition (FP). P10636. Potency, µM (highest dose often 57.7 µM), for inactives: top-dose activity, negative = inhibition, usual class: inhibitors. K18 P301L tau heparin fibrillization, Alexa594 FP, 6 h. hit rate 0.39% among 280,000; note: nearly all actives have a fitted effect of over 55% in size
#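 FP of Alexa 594-tau after heparin (20 uM) induction. Substrate: human K18 P301L, 15 uM unlabeled, 0.24 uM labeled. Buffer 100 mM sodium acetate pH 7. 6 hr, 37 C.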
# ALDH1A1 inh – inhibitors of human aldehyde dehydrogenase 1A1; Purified ALDH1A1, NADH fluorescence, propionaldehyde substrate; Potency, µM (highest dose often 75.3 µM), inactives show at the highest dose activity, negative = inhibition, hits mostly inhibitors; hit rate 7.3% among 220,000; AID 1030; active = well fitted inhibition curve with a large enough effect, not every such curve was filed as active; inconclusive = small, poorly fitted or top-dose-only effect, or another doubt; inactive = no such curve, though single readings can be large or run the other way;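 note: plate controls were no enzyme wells and a reference inhibitor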
# NPSR antagonist – blocks cAMP signaling of the human neuropeptide S receptor; CHO-NPSR cells, cAMP TR-FRET, antagonist mode; AID 1461; hit rate 1% among 220,000; Potency, µM (series often up to 38.3 µM), without a hit: at the highest dose activity change, negative = inhibition, most hits filed as inhibitors; Q6W5P4; note: nearly all actives have a fitted effect of over 50% in size
# Target sequence (Q6W5P4 whole entry, looked up): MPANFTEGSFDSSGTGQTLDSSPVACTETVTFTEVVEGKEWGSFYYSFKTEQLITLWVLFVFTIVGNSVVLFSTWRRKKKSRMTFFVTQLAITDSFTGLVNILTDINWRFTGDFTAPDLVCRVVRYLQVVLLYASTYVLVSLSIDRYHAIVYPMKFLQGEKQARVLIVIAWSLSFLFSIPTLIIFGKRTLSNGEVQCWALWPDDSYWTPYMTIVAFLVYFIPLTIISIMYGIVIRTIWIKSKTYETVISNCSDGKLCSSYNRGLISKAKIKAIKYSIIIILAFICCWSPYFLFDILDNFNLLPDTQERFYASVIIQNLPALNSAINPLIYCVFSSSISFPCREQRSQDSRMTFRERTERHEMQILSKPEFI
# HPGD block – inhibitors of human 15-hydroxyprostaglandin dehydrogenase (HPGD) | P15428 | purified HPGD, NADH fluorescence kinetic, PGE2 substrate | Potency, µM, inactives show top-dose activity change, negative = inhibition, most hits filed as inhibitors | hit rate 4.3% among 150,000; active = well fitted inhibition curve with a large enough effect, not every such curve was filed as active; inconclusive = small, poorly fitted or top-dose-only effect, or another doubt; inactive = no such curve, though single readings can be large or run the other way
# Target sequence (P15428 whole entry, looked up): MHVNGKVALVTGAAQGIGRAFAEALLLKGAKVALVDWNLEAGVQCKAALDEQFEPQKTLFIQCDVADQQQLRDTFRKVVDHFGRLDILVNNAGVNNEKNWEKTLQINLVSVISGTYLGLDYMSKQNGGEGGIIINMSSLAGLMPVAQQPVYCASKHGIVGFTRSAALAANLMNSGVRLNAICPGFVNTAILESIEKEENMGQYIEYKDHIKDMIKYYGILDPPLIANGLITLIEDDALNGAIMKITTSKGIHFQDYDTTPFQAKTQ
#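 20 nM HPGD preincubated 15 min at room temperature with compound in 50 mM Tris-HCl pH 8, 0.01% Tween 20. Started with 1 mM NAD+ and 30 uM prostaglandin E2; NADH fluorescence (360/450 nm) read 5 times over 30-s intervals, last minus first.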
# Tau fluor counter – counter-screen for tau fibril formation inhibitors; tau K18 P301L Alexa594 fluorescence, heparin fibrillization; Potency, µM (series often up to 57.7 µM), for the others: at the top dose activity change, negative = decrease; hit rate 0.93% among 280,000; AID 1463; note: nearly all actives have a fitted effect of over 55% in size
#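 Human tau K18 P301L (15 uM unlabeled, 0.24 uM Alexa 594-labeled) in 100 mM sodium acetate pH 7 with 20 uM heparin, 6 hr at 37 C. ThT 30 uM added, 1 hr ambient; Alexa 594 FP and total fluorescence read at 555/632 nm.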
# Tau ThT inhib – inhibitors of human tau fibril formation, thioflavin T binding. recombinant tau K18 P301L (four-repeat tau fragment), heparin-induced fibrillization, ThT fluorescence. P10636. hit rate 2.1% among 270,000. Potency, µM (series often up to 57.4 µM), inactives show at the highest dose activity, negative = inhibition, usual class: inhibitors; note: nearly all actives have a fitted effect of over 55% in size
#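 Heparin-induced fibrillization of the P301L-mutant K18 repeat-domain fragment of human tau was followed by ThT binding in quantitative high-throughput format.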
# Numbers without * were called inactive; ? = inconclusive; · = no result given; [ ] = remark or other dose. Unless noted, calls come from the whole dose curve; as a rule, active = well fitted curve in the direction sought with a large enough effect; inconclusive = small, poorly fitted or top-dose-only effect, or another doubt; inactive = no such curve, though single readings can be large; an effect the other way counts as inactive or inconclusive. Unless noted, % is set by controls: 0 for no effect and ±100 for the full control effect; potency is the fitted concentration of half-maximal effect.
SMILES,Tau FP inhib,ALDH1A1 inh,NPSR antagonist,HPGD block,Tau fluor counter,Tau ThT inhib
CN(C)c1ccc(C=C2C(=O)OC(C)(C)OC2=O)cc1,9%,0.79µM*,5%,·,3%,-6%
O=C(Nc1ccc(-c2nc3cc(NC(=O)c4ccc(Cl)cc4)ccc3o2)cc1)c1ccc(Cl)cc1,?,·,·,·,-5%,?
COc1ccc(C(=O)NC(=S)NCc2ccccc2)cc1,-7%,22µM*,?,-9%,-25%,-10%
O=C(NC(=S)Nc1ccc(N2CCOCC2)cc1)c1cccc([N+](=O)[O-])c1,-3%,6%,-4%,-25%,1%,?
COc1ccc(N2C(=O)CC(Sc3ncn[nH]3)C2=O)c(OC)c1 (centres undefined),3%,14µM*,2%[46.1 µM],·,5%,?
Cc1ccc(-c2n[nH]c3c2C(c2ccc(C(C)(C)C)cc2)NC3=O)cc1 (centres undefined),?,·,·,·,-11%,-2%
CCN(CC)C(=O)C1CCN(S(=O)(=O)c2ccc(C3CNC(=O)C3)cc2)CC1 (centres undefined),-13%,3%,-4%[46.1 µM],-6%,5%,-2%
CC1=CC(=O)N(c2cccc(C(F)(F)F)c2)C1c1ccc(Cl)cc1 (centres undefined),-2%,1%,?,-14%,-23%,-8%
COCCN(CCOC)c1nc(C)nc2c1nc(-c1ccccc1)n2CC1CCN(C)CC1,6%,?,·,?,-4%,0%
Cc1cc(C)cc(-n2c(SCC(=O)Nc3ccccc3F)nc3c(oc4ccccc43)c2=O)c1,-17%,·,·,·,-16%,-8%
Cc1c(C)c2c(c(C)c1O)CC[C@@](C)(C(=O)O)O2,·,14%[20.9 µM],·,-3%,·,·
CC1(OC(=O)C2CCCC2)C(=O)C=C2C=C(c3ccsc3)N(c3ccc(CO)cc3)C=C2C1=O (centres undefined),8%[11.6 µM],3%[13.5 µM],·,-5%,7%[11.6 µM],7%[11.5 µM]
O=C(O)Cn1cc(/C=C2\SC(=O)N(c3ccccc3)C2=O)c2ccccc21,-1%,22µM*,-17%,·,-7%,?
COc1cccc(NC(=O)CCc2nc(-c3cc(OC)c(OC)c(OC)c3)no2)c1,-8%,·,·,·,?,?
C=CCNS(=O)(=O)c1ncnc2nc[nH]c12,·,8%[13.5 µM],·,-5%,·,·
O=C(O)COc1ccc(Oc2ccccc2)cc1,0%,-4%,-15%[46.1 µM],-14%,-9%,-4%
Nc1ccc(-c2ccc(C(=O)O)s2)cn1,-2%,?,-10%,·,0%,0%
CCc1cc(SC#N)ccc1N,?,?,1%,·,-18%,13µM*
CC(=O)c1sc2nsc(SCCN3CCCC3)c2c1N,-21%,·,12%,·,-20%,10µM*
O=C(Nc1nc2ccccc2s1)c1ccc(OCC2CCCO2)cc1 (centres undefined),?,?,-19%[46.1 µM],·,?,?
COc1ccccc1C1CC(=O)Nc2cc3c(cc21)OCCO3 (centres undefined),-3%,?,29%[46.1 µM],32µM*,-10%,-6%
CCNC(=O)COC(=O)C1CCC(=O)N(c2ccc(OC)cc2)C1c1ccc(OC)cc1 (centres undefined),12%,8.9µM*,-10%[46.1 µM],-9%,6%,4%
Cc1ccc(NC(=O)CSc2nc3ccc(Br)cc3[nH]2)c(C)c1,22µM*,·,·,·,?,9%
O=C(c1ccccc1)N1CCN(C2c3cccc4cccc(c34)C2NS(=O)(=O)c2ccccc2)CC1 (centres undefined),-10%,11µM*,?,-11%,-9%,-7%
CCCCNC(=O)Nc1nnc(-c2ccc(Cl)cc2)o1,-10%,-4%,-11%[46.1 µM],-20%,-14%,4%
SMILES,Tau FP inhib,ALDH1A1 inh,NPSR antagonist,HPGD block,Tau fluor counter,Tau ThT inhib
CN(C)/C=N/c1c(C#N)nnn1Cc1ccccc1,-2%,?,-24%[46.1 µM],20µM*,-10%,-6%
CC(C)NC(=O)c1onc(CSc2ccccc2)c1C(=O)O,2%,-14%,2%[46.1 µM],-5%,3%,0%
CCN1C(=O)c2ccccc2S(=O)c2ccc(C(=O)NCCCN3CCCC3=O)cc21 (centres undefined),2%,5%,4%,-10%,0%,-1%
Cn1cc(Br)c(-c2cccc(NC(=O)CCCC(=O)O)c2)n1,1%,-5%,-31%,·,-3%,-3%
CC(C)(C)c1ccc(S(=O)(=O)CC(O)CSc2nc3c(cc2C#N)CCCC3)cc1 (centres undefined),-1%,2µM*,-13%[46.1 µM],?,-25%,-21%
CCOC(=O)C1CCCN(C(=O)c2nn(-c3ccc(OC)cc3)c(=O)c3c2c2ccccc2n3C)C1 (centres undefined),2%,·,·,·,-13%,-7%
Cc1cc(NC(=O)CN2CCC(O)CC2)nc2c1c(=O)oc1ccccc12,-10%,·,·,·,-14%,-9%
CCOC(=O)c1ccccc1NC(=O)CN(c1ccccc1OC)S(C)(=O)=O,-2%,-2%,-17%[46.1 µM],-13%,-19%,-10%
CCN(CC)c1ccc(/C=C(/C#N)C(=O)NCc2ccccc2)o1,0%,2.8µM*,-17%,16µM*,-28%,?
O=[N+]([O-])c1c(NCc2ccccc2)cc(N2CCc3ccccc3C2)c2nonc12,-8%,-9%,1%,-24%,-12%,?
COc1cc(C2CC(=O)N3CN(c4ccccc4C)CSC3=C2C#N)cc(OC)c1OC (centres undefined),?,2.8µM*,-10%[46.1 µM],28µM*,-13%,22µM*
CC(C)(C)c1ccc(C(=O)Nc2ccc(NC(=O)c3ccc(Cl)c(Cl)c3)cc2)cc1,-15%,·,·,·,-8%,-6%
N#Cc1c(Cl)nc(SCc2ccccc2)nc1-c1ccccc1,-1%,32µM*,-18%[46.1 µM],2.8µM*,4%,1%
COc1ccc(/C=C(\NC(=O)c2ccccc2)C(=O)NC2CCCCC2)cc1,2%,·,·,·,-6%,-7%
Oc1ccc(N=Nc2n[nH]c(-c3ccccc3)n2)cc1,-5%,?,-24%,-23%,-27%,2.5µM*
Cc1ccc(O)c(NC(=O)c2ccc(Br)c(S(=O)(=O)N3CCCCC3)c2)c1,-3%,·,·,·,13µM*[quencher],-12%
Cc1nn2c(=O)cc(COC(=O)c3ccccc3NC(=O)C(C)C)nc2s1,-3%,·,·,·,-1%,?
COC(=O)[C@@H]1C[C@H]1[C@@H](NC(=O)c1ccc(Br)cc1)c1ccccc1,-3%,-3%,·,-2%,-12%,-3%

# High-throughput results deposited in PubChem by National Center for Advancing Translational Sciences (NCATS).
